This note sets out measurements from PubChem BioAssay AID1259422 (The Scripps Research Institute Molecular Screening Center, 2018).

Structures are written as SMILES. Where “and” joins values, the source holds several entries; their conditions need not be identical. Identical values can stand only once. Out of some 640,000 compounds screened, about 9,300 (1.5%) were called active. Cut-off read from the data, not from the text of the source: active = inhibition above about 32%; inactive = the rest. Many of the other results were omitted from the sample, so actives are more common in it than they were.

By inhibition is commonly meant the relative decrease from the control value, in per cent.

A short description of the test: TEAD-YAP interaction inhibition, primary screen, TEAD-YAP interaction inhibitor project, luminescence, HEK-TIYL cells (AID 1259422).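 Note: 0% = median of test compound wells and 100% = reference inhibitor wells.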 As to conditions: TEAD-Gal4/YAP UAS-luciferase luminescence, at 9.12 µM, active compounds read high.
As to `COCCCNc1ncnc2sccc12`, the inhibition was -4.31% (inactive).

With `CCOC(=O)N1CCC(N2C(=O)c3ccc(C(=O)NCC(OC)OC)cc3C2=O)CC1`, the inhibition is 10.6% (inactive).

As to `COc1cc(Nc2nc(-c3ccc(OC)c(OC)c3)nc3ccccc23)cc(OC)c1`, the inhibition was 43% (active).

For `O=C(Nc1ccc(C23CC4CC(CC(C4)C2)C3)cc1)c1cccs1`, the inhibition was 85.4% (active).

As for `Cc1occc1C(=O)Nc1cccc(F)c1`, the inhibition is -4.37% (inactive).

For `C=CCOC(=O)c1[nH]c2c(c1C)C(=O)CC(c1ccccc1)C2` (configuration not stated), the inhibition was 42.7% (active).

On to `COc1ccccc1-n1nnnc1S(=O)(=O)Cc1ccc(Cl)cc1`, for which the inhibition is 48.7% (active).

Turning to `CCCn1nnnc1NC(=S)NC(=O)c1cc2ccccc2o1`, the inhibition is 35.9% (active).

For the compound `C=CCn1c(C)cc(C(=O)CC#N)c1C`, the inhibition is -18.5% (inactive).

On to `CCC(=O)N(Cc1ccco1)Cc1cc2cc3c(cc2[nH]c1=O)OCCO3`, for which the inhibition was -9.49% (inactive).

With `Cc1cc(C)cc(OCC(=O)Nc2sc3c(c2C(N)=O)CCCC3)c1`, the inhibition was -1.21% (inactive).

Turning to `O=C(NCc1cccnc1)C1CCCN(S(=O)(=O)c2ccc3[nH]c(=O)ccc3c2)C1` (configuration not stated), the inhibition was 6.17% (inactive).

In the case of `Cc1ccc(N2CC(O)=C(c3nc4ccccc4n3C)C2=N)cc1C`, the inhibition was -5.77% (inactive).

For `COCCN(C(=O)CN1C(=O)c2ccccc2C1=O)C1(C(=O)Nc2ccccc2)CCCC1`, the inhibition is 4.63% (inactive).

Take `CCC(CO)Nc1ccc2ncc(-c3ccccc3)n2n1` (configuration not stated): the inhibition is 33.7% (active).

For `O=C(Nc1ccc(-c2nc3cccnc3s2)cc1)C1CCCC1`, the inhibition was 51.9% (active).

`CC(=O)Nc1ccc(CN2CCOCC2)cc1`: the inhibition is -2.53% (inactive).

With `COc1ccccc1C(=O)Nc1nc(-c2ccccc2)c(C)s1`, the inhibition is -3.33% (inactive).

Turning to `CCOC(=O)C1=C(C)NC2=C(C(=O)c3ccccc32)C1c1cccc(F)c1` (configuration not stated), the inhibition is -6.85% (inactive).

Regarding `O=C(CN1CCN(Cc2nc(-c3ccco3)cs2)CC1)NCc1ccc2c(c1)OCO2`, the inhibition was -0.64% (inactive).

On to `CC1=C(C(=O)Nc2ccc(Cl)cc2)C(c2cccc(Cl)c2)NC(=O)N1` (configuration not stated), for which the inhibition is 6.92% (inactive).

Regarding `Cn1cc(S(=O)(=O)O)cc1-c1nc2ccccc2n1C`, the inhibition is 9.5% (inactive).

Consider `COc1ccccc1NC(=O)COC(=O)C(C)N1C(=O)C(=O)c2ccccc21` (configuration not stated), for which the inhibition is 13.1% (inactive).

Take `CC(=O)N(Cc1cccnc1)Cc1cc2cc(C)c(C)cc2nc1Cl`: the inhibition is 6.62% (inactive).

For the compound `COc1ccc(CNc2nc(-c3ccccc3)nc3c2ncn3C(C)C)cc1`, the inhibition was -3.1% (inactive).

Take `COc1cccc(-n2cc(CN(C)C3CCC(=O)N(Cc4ccccc4F)CC3)cn2)c1` (configuration not stated): the inhibition is 8.57% (inactive).

For the compound `CC(C)CCNC(=O)C1CC(=O)N(C2CCCCC2)C1` (configuration not stated), the inhibition is 1.78% (inactive).

Take `COc1cc(/C=N/NC(=O)CC(=O)NCC(C)C)ccc1O`: the inhibition is 8.56% (inactive).

As for `COc1ccc(C(=O)C[n+]2ccc(N)c(C)c2C)cc1`, the inhibition is 33% (active).

For `O=C(c1cc(-c2ccccc2Cl)on1)N1CCCCC1`, the inhibition was 0.6% (inactive).

In the case of `COc1ccc(-n2cnc3cc(C(=O)NCc4ccccc4OC)ccc32)cc1`, the inhibition was 4% (inactive).

Regarding `Cc1ccsc1C(=O)NCC1CCC2(CCN(C(=O)c3ccc(F)cc3)CC2)O1` (configuration not stated), the inhibition was -0.6% (inactive).

Turning to `O=C(Cc1ccccc1)NC(c1ccc(Cl)cc1)c1ccc2cccnc2c1O` (configuration not stated), the inhibition was 82.5% (active).

Regarding `COC(=O)c1c(NC(=O)C(C)N2C(=O)c3ccccc3C2=O)sc2c1CCCC2` (configuration not stated), the inhibition was -8.49% (inactive).

On to `Cc1ccc(Nc2nnc(-c3ccc(C(=O)N(C)C)cc3)c3ccccc23)cc1`, for which the inhibition is -11.2% (inactive).

`O=C(Nc1cccc(O)c1)c1ccc(C(=O)c2ccccc2)o1`: the inhibition is 56.8% (active).

As for `O=S(=O)(O)CCC[n+]1ccc(/C=C/c2c[nH]c3ccccc23)cc1`, the inhibition is 3.32% (inactive).

For the compound `CC(=O)CN1C(=O)c2ccccc2S1(=O)=O`, the inhibition was -8.06% (inactive).

As to `c1ccc(Cn2cc(-c3cnn4c(NCCc5cccnc5)ccnc34)cn2)cc1`, the inhibition was -23.6% (inactive).

As to `COc1ccc(C(=O)CSC2=C(C#N)C(c3cccs3)CC(=O)N2)cc1` (configuration not stated), the inhibition was -82.2% (inactive).

With `CN(C)c1cccc(Nc2nc(NCCN3CCOCC3)c3ncn(-c4ccccc4)c3n2)c1`, the inhibition was 3.8% (inactive).

Regarding `Cc1nc(-c2cncc(-c3ccc(F)cc3)c2)cc(=O)[nH]1`, the inhibition is 5.59% (inactive).

Turning to `CN(C(=O)c1cc(-c2ccc(O)cc2)on1)c1ccccc1`, the inhibition was 60% (active).

Turning to `Cc1ccc(C2SCC(=O)N2c2ccccc2)cc1` (configuration not stated), the inhibition was -20.1% (inactive).

Take `CCOC(=O)N1CCc2c(sc(NC(=O)c3ccc([N+](=O)[O-])s3)c2C#N)C1`: the inhibition is 3.38% (inactive).

For `CCN1C(=O)/C(=c2\sc3nc(-c4ccccc4)nn3c2=O)c2ccccc21`, the inhibition was -17.8% (inactive).

Consider `Cc1nn(C)c(C)c1NC(=O)c1c([N+](=O)[O-])cnn1C`, for which the inhibition is 4.42% (inactive).

Turning to `COc1ccc(S(=O)(=O)NCCN)cc1`, the inhibition was 4.56% (inactive).

On to `C/C=C/c1ccc(Oc2ccc([N+](=O)[O-])c3cnccc23)c(OC)c1`, for which the inhibition is -0.05% (inactive).

Take `Cc1ccc2oc(C(=O)Nc3ccccc3F)cc(=O)c2c1`: the inhibition is 4.72% (inactive).

For `COc1cc(OC)nc(Oc2cccnc2/C=N/Nc2ccccc2[N+](=O)[O-])n1`, the inhibition was -11.9% (inactive).

For the compound `O=C1Cc2cc(Nc3cc(Nc4ccccn4)c(C(F)(F)F)cn3)ccc2N1`, the inhibition was 22.7% (inactive).

For `O=C(Nc1ccc(-c2nc3ccccc3o2)cc1)c1ccc(Oc2ccccc2)cc1`, the inhibition is -4.71% (inactive).

Take `COc1cc(C(=O)Oc2ccccc2Cl)cc(OC)c1OC`: the inhibition was 0.19% (inactive).

For the compound `O=C(CN(c1ccc(Cl)cc1Cl)S(=O)(=O)c1ccccc1)Nc1ccc(Cl)c(Cl)c1`, the inhibition was -0.39% (inactive).

Regarding `Cc1c(C(=O)NCC2CCCO2)sc2ncn(Cc3ccccc3F)c(=O)c12` (configuration not stated), the inhibition was 2.38% (inactive).

For `O=C(NCCCO)/C(=C/c1ccc([N+](=O)[O-])cc1)NC(=O)c1ccco1`, the inhibition was 1.95% (inactive).

Take `COCCNC(=O)c1ccc2c(c1)N=C(C)c1cc(Br)ccc1S2`: the inhibition was 52.5% (active).

As for `COc1cc(NC(=O)CC(C)C)c(C(=O)O)cc1OC`, the inhibition was 12.1% (inactive).

For the compound `O=C(NCCOc1ccccc1)c1cnc(N2CCN(c3ccccn3)CC2)s1`, the inhibition was -4.73% (inactive).

For `C=CCOC(=O)N1CCC(C(=O)NC(c2ccc(F)cc2)c2ccccn2)CC1` (configuration not stated), the inhibition is 6.83% (inactive).

`CC[C@]1(O)CC2CN(CCc3c([nH]c4ccccc34)[C@@](C(=O)OC)(c3cc4c(cc3OC)N(C=O)[C@H]3[C@@](O)(C(=O)OC)[C@H](OC(C)=O)[C@]5(CC)C=CCN6CC[C@]43[C@@H]65)C2)C1` (some centres not stated): the inhibition is 50.8% (active) and 57.9% (active) and 55.9% (active).
